This is an account of results in PubChem BioAssay AID777 (Sanford-Burnham Center for Chemical Genomics, 2007).

The structures appear in SMILES notation. About 19,000 (20%) of roughly 96,000 compounds were called active. Only a sample is shown. Unmarked numbers belong to inactive results.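 How the source made its calls: active means blocking of liver enzyme CYP2C9 beyond about 50% at 5 µM (limit read from the data); inactive means the rest.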

The experiment deals with Cytochrome P450 2C9 (Homo sapiens) (UniProt P11712). As to the kind of experiment: blockers of cytochrome P450 2C9 activity – biochemical, luminescence, ADME assay, primary screen (AID 777). Particulars: CYP2C9 Supersomes, luciferin-H conversion, at 5 µM, stronger effect = higher value.
Sequence of Cytochrome P450 2C9 (Homo sapiens) (P11712 whole entry, looked up): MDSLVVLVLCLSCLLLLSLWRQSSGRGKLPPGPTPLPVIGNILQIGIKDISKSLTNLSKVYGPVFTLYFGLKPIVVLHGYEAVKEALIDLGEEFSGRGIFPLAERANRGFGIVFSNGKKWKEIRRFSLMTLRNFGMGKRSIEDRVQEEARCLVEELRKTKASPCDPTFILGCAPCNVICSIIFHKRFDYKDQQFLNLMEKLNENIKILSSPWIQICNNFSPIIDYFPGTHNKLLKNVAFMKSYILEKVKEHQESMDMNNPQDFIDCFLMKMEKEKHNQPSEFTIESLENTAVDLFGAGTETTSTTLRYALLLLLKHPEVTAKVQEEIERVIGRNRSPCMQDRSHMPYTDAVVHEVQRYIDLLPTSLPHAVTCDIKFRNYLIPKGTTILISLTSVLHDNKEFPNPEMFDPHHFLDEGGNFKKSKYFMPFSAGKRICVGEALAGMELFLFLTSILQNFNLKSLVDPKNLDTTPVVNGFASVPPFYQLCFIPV
What is called inhibition is the drop in the measured response relative to a control, in per cent. For `CCCCc1nc(NCCN)c(C#N)c2c1CSC(C)(C)C2`, the inhibition is 53.6% (active).
`O=S(=O)(c1cccc(-c2nnc(SC(F)F)n2-c2ccccc2)c1)N1CCCCC1`: the inhibition was 21.2%.
In the case of `Cc1cc(C)c(C#N)c(SCS(=O)c2ccc(C(C)(C)C)cc2)n1` (stereo unspecified), the inhibition is -50.8%.
In the case of `O=C(CSc1nc2ccccc2o1)N1c2ccccc2Sc2ccc(Cl)cc21`, the inhibition is 60.9% (active).
Then `CNC(=O)NCCN1CCCC1=O`, with 35.9%; and `Cc1cc(C)n2nc(C(=O)NC(C)(C)C)nc2n1`, with -10.2%; and `CCC(C)(C)n1nnnc1CN1CCN(c2nc3ccc(C)cc3cc2C#N)CC1`, with 8.7%.
On to `CC(=O)C1=C(O)C(=O)N(c2ccc(S(N)(=O)=O)cc2)C1c1ccccc1F` (stereo unspecified), for which the inhibition was 62.8% (active).
In the case of `COc1ccc(NC(=O)CCNC(=O)Cn2ccc3ccccc3c2=O)c(OC)c1`, the inhibition is 5.7%.
For the compound `COc1cccc(NC(=O)Cc2ccc(C)cc2)c1`, the inhibition was 21.1%.
The value for `CCNC(=O)c1c(O)c2cccc3c2n(c1=O)CC3` was 10.3%.
Take `COc1ccc(-c2n[nH]c(C)c2-c2ccc(OC)c(OC)c2)c(O)c1`: the inhibition was 98.8% (active).
As to `O=C(Nc1ccc(S(=O)(=O)N2CCc3ccccc3C2)cc1)c1ccccc1`, the inhibition was 1.2%.
`Cn1c(=O)n(C)c2cc(/C=N/NC(=O)c3cccc(Br)c3)ccc21`: the inhibition was -21.3%.
In the case of `COc1ccc(NC(=O)c2ccc(OC)cc2)cc1`, the inhibition is -13.7%.
Regarding `O=C(COC(=O)c1ccccc1C(=O)c1ccccc1)c1ccco1`, the inhibition is 90.4% (active).
Turning to `COc1ccc(CCNC(=O)c2ccco2)cc1`, the inhibition is 8.8%.
`C/C(=N\c1nc2ccccc2n1C)c1cc(Cl)ccc1O`: the inhibition was -7.5%.
Take `O=C(Cc1ncc(C(F)(F)F)cc1Cl)Nc1cccc(Br)c1`: the inhibition is 24.9%.
Consider `COC(=O)c1ccc(NC(=O)c2ccccc2NS(=O)(=O)c2ccccc2)cc1`, for which the inhibition was 96.1% (active).
In the case of `CCC1CCCCN1CCNS(=O)(=O)c1ccc2c(c1)CCN2C(C)=O` (stereo unspecified), the inhibition was 15.6%.
Then `C=CCn1c(C)cc(C(=O)CN2C(=O)c3ccccc3C2=O)c1C`, with -61.6%; and `C=CCNc1nnc(C)c2ccccc12`, with -15.2%.
Take `COc1ccc(O)c(C(=O)c2cnc3onc(C(C)C)c3c2)c1`: the inhibition is 96.6% (active).
Then `CCOC(=O)N1CCN(C(=O)Cc2ccc(-n3c(=S)[nH]c4ccccc4c3=O)cc2)CC1`, with 11.8%; and `Cc1ccccc1OC/C(O)=C(\C#N)c1nc2ccccc2[nH]1`, with 45.5%; and `OC(C#CCN1CCOCC1)(c1ccccc1)C1CCCCC1` (stereo unspecified), with 30%.
Turning to `Cc1ccsc1C(=O)OCC(=O)c1cc(C)n(CC2CCCO2)c1C` (stereo unspecified), the inhibition is -70.9%.
Consider `Cc1ccc(NC(=O)CS(=O)CC(=O)N(c2ccccc2)C(C)C(=O)NC2CCCC2)cc1` (stereo unspecified), for which the inhibition is 77.9% (active).
The value for `Cc1ccc(-n2c(N)c(C(=O)N3CCOCC3)sc2=S)c(C)c1` was 8.6%.
Then `CNC(=O)CSc1nnc(CCc2ccccc2)n1-c1ccccc1`, with -17.6%.
As for `CCn1nnc(NC(=O)c2c(OC)cccc2OC)n1`, the inhibition is -11.4%.
For `c1ccc(-c2nnc3n2NC(c2ccc4c(c2)OCO4)S3)cc1` (stereo unspecified), the inhibition was 21.6%.
For `O=c1c([N+](=O)[O-])cc(C(F)(F)F)cn1Cc1cccc(Cl)c1`, the inhibition was 23.9%.
For `CCC(C)n1c(-c2cc(OC)c(OC)c(OC)c2)nc2nc3ccccc3nc21` (stereo unspecified), the inhibition was 95.3% (active).
With `COc1cc(C2C(C#N)=C(N)Oc3n[nH]c(-c4ccccn4)c32)cc(OC)c1OC` (stereo unspecified), the inhibition is -6.2%.
In the case of `Clc1ccc(CSc2nnc([C@@H]3CCCN3)o2)cc1`, the inhibition was 31.8%.
As for `CCOC(=O)CSc1nnc(CNC(=O)c2ccco2)n1-c1ccc(F)cc1`, the inhibition was -0.1%.
Regarding `CCc1ccc2oc(-c3ccc(N)cc3)nc2c1`, the inhibition is -59.8%.
The value for `COc1ccccc1NC(=O)/C=C/C(N)=O` was -19.3%.
Consider `CCOC(=O)C(CCOc1cccc(CC)c1)C(=O)OCC`, for which the inhibition is 57% (active).
Regarding `COc1ccc(-n2nc(C(=O)NCC(=O)Nc3cccc(C)n3)c3ccccc3c2=O)cc1`, the inhibition was 23.8%.
On to `CCOc1ccccc1-n1c(SCC(=O)N2CCCC2)nnc1-c1ccoc1C`, for which the inhibition is 8.8%.
`OC(COc1cccc(OCC(O)CN2CCCC2)c1)CN1CCCC1` (stereo unspecified): the inhibition was 15.5%.
The value for `Cc1c(-c2ccccc2)cn2c1-c1ccc(C)n1CC2` was -10.8%; that for `FC(F)(F)c1cc(-c2ccco2)nc(NCc2ccc(Cl)cc2)n1` was 97.5% (active); that for `O=C(Nc1ccccc1)N1CCN(Cc2ccccc2)CC1` was 14.6%.
In the case of `CC(C)c1ccc(NC(=O)CCN2C(=O)c3ccc([N+](=O)[O-])cc3C2=O)cc1`, the inhibition is 14.3%.
With `CCCSc1nsc(N)n1`, the inhibition is 16.4%.
On to `CCN1CCN(C(=O)/C=C\C(=O)O)CC1`, for which the inhibition was -4.2%.
On to `COC(=O)C1CCN(CC(N)=O)CC1`, for which the inhibition is -11.4%.
Consider `CCc1c(C)n([O-])c2c([n+]1=O)CCCCC2`, for which the inhibition is -11.5%.
Regarding `COC(=O)Cn1cc(C(=O)c2cccs2)c2ccccc21`, the inhibition is 25.3%.
`CCOc1ccc(NC(=O)CCC(=O)n2nc(C)cc2C)cc1`: the inhibition was 5.6%.
On to `CCN(c1ccc2c(c1)OCO2)S(=O)(=O)c1cc(Br)cc2c1N(C(=O)C1CC1)CC2`, for which the inhibition is 33.6%.
Regarding `CCCc1nc2sc3c(c2c(=O)n1NC(=O)CCCl)CCCC3`, the inhibition is 85% (active).
For `CC1(C)Cc2c(sc3nc4n(c(=N)c23)CCCCC4)CO1`, the inhibition is 3.2%.
With `O=C(Nc1cc(N2CCOCC2)ncn1)NC1(C(F)(F)F)Oc2ccc(Cl)cc2O1` (stereo unspecified), the inhibition was 21.6%.
Turning to `O=C(CSc1ncccn1)NCCc1ccccc1`, the inhibition is 17%.
Then `Cc1ccc(S(=O)(=O)N2CCC(C(=O)NCC3CCCO3)CC2)cc1` (stereo unspecified), with -9.7%; and `Cc1noc(/C=C/c2ccco2)c1S(=O)(=O)N1CCC(C(=O)N2CCc3ccccc32)CC1`, with 76.9% (active).
Take `Cc1ccc(C(=O)O)cc1S(=O)(=O)NCC1CCCO1` (stereo unspecified): the inhibition is 5.8%.
As to `Cc1cc(=O)[nH]c(SCC(=O)N2c3ccccc3CC2C)n1` (stereo unspecified), the inhibition is 8%.
The value for `CCOC(=O)Cn1c(N)c(C(=O)OC)sc1=S` was 57.8% (active); that for `CC(C)C(C(=O)NC1CCCCC1)N(CC1CCCO1)C(=O)CNS(=O)(=O)c1ccc(F)cc1` (stereo unspecified) was -3.2%.
Then `CCOC(=O)c1nn(-c2cccc(C)c2)cc1C(=O)c1ccccc1`, with 33.5%; and `COCCNC(=O)Cn1cc2c(n1)CCCCC2`, with 1.8%.
On to `O=[N+]([O-])c1ccccc1NCc1ccc(Cl)cc1`, for which the inhibition is 18%.
For `Cc1cc(C)nc(SCc2ccccc2C#N)n1`, the inhibition is -24.8%.
Turning to `Cc1ccc(C(=O)Nc2c(C#N)c(C)c(C)n2Cc2ccccc2)cc1`, the inhibition is 22.4%.
`O=c1c2[nH]c3ccc(Cl)cc3c2ncn1Cc1ccccn1`: the inhibition is 17.6%.
With `CCOC(=O)C1=C(CSc2nccn2C)NC(=O)NC1c1ccc(OC)cc1` (stereo unspecified), the inhibition is 17.2%.
Then `COc1ccccc1-c1nnc(SCC(=O)Nc2cc(C)on2)o1`, with -64.2%; and `COc1ccc(C(C#N)Nc2ccc(C)cc2)cc1` (stereo unspecified), with -0.6%.
For `O=C(O)C1CC=C(Cl)CC1C(=O)NCc1ccccc1` (stereo unspecified), the inhibition is 13.8%.
In the case of `COc1ccc(C(=O)CN(C(=O)c2ccc(Cl)cc2)N2C(=O)c3ccccc3C2=O)cc1`, the inhibition is 49.5%.
For `CN(C)S(=O)(=O)c1ccc(N2CCCC2)c(C(=O)NCc2ccccc2)c1`, the inhibition is 59.9% (active).
For `O=C(NCc1ccccn1)c1ccc2nc(-c3ccco3)c(-c3ccco3)nc2c1`, the inhibition is 67.3% (active).
As for `CCOC(=O)CSc1nnc(-c2cccc(Br)c2)o1`, the inhibition is -12.3%.
The value for `CCCOC(=O)c1[nH]c2c(c1C)C(=O)CC(c1cc(OC)c(OC)c(OC)c1)C2` (stereo unspecified) was 66.2% (active); that for `CCOc1cc(CO)ccc1OCC(=O)N1CCCCC1` was -19.8%.
The value for `CC(C)NS(=O)(=O)c1ccc(OCC(=O)Nc2ccc3c(c2)OCCO3)cc1` was 40.9%.
As for `Cc1cc2cc(CN(Cc3cccs3)Cc3nnnn3CC3CCCO3)c(=O)[nH]c2cc1C` (stereo unspecified), the inhibition was -32.2%.
Consider `CC(=O)c1ccc(-n2nnnc2SCC(=O)N2CCN(C(=O)c3ccco3)CC2)cc1`, for which the inhibition is 5.3%.
The value for `CCCc1nc2ccccc2c(C(=O)OCc2nnc(-c3cc(OC)c(OC)c(OC)c3)o2)c1CC` was 67.5% (active).
In the case of `CC(C)(C)NC(=O)Cn1nnc(-c2ccccc2Cl)n1`, the inhibition was -42.7%.
`Cc1cc(NC(=O)c2cccc(N3C(=O)CCC3=O)c2)no1`: the inhibition is 3.5%.
With `CCS(=O)(=O)N1CCC(C(=O)N2CCN(c3ccccc3)CC2)CC1`, the inhibition was 9.9%.
`CCOc1cc(CN2CCN(C(=O)CC(C)C)CC2)ccc1OC`: the inhibition is -24.7%.
In the case of `CCOc1ccc(-c2nc(C)sc2CC(=O)O)cc1`, the inhibition is -0.3%.
In the case of `COc1ccc(OCCCC(=O)Nc2nnc(C3CCCO3)s2)cc1` (stereo unspecified), the inhibition was 45.3%.
As to `COc1ccc(Nc2ncc(C(=O)N3CCN(c4ccccc4OC)CC3)c3ccccc23)cc1`, the inhibition is 65.9% (active).
`Cc1ccc(S(=O)(=O)N2CCN(C(=O)CCC(=O)NC3CCCc4ccccc43)CC2)cc1` (stereo unspecified): the inhibition was 32.1%.
Then `CC(C)N(C(=O)COC(=O)c1ccccc1C(=O)N1CCN(c2ccc(F)cc2)CC1)C(C)C`, with 39.5%; and `CCOC(=O)N1CCN(C(=O)c2ccc(CN(c3ccc(C)c(C)c3)S(C)(=O)=O)cc2)CC1`, with 71.2% (active).
The value for `CCOC(=O)c1sc(NC(=O)CSc2ncccn2)c(C#N)c1C` was 45.3%.
